# Screening results (PubChem)
# HIF activator = HIF pathway transcriptional activators, primary screen, cell-based, U2OS HRE-luciferase, luminescence | U2OS HRE-luciferase reporter; normalized: DMSO 0%, desferrioxamine 100% | activation, % at 7.5 µM (by protocol) | 0.32% of 300,000 active;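 active = mean activation of at least 10% of the iron chelator positive control signal, with at least half of replicates also reaching 10%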
# SUMO Mot1 rescue = yeast Mot1-301 growth rescue at high temperature, primary screen, SUMOylation pathway inhibitor project, S. cerevisiae, ATP luminescence, 38.5C; S. cerevisiae Mot1-301 growth rescue; percent above DMSO median, 100 means doubled; growth rescue, % at 18.8 µM; 1% of 320,000 active;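 active = every valid replicate shows activation above 250% relative to neutral control wells; inactive = the rest, any valid replicate at or below 250%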;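 also: OY570 slx delta 5 strain wells were the positive control but not used for scaling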
# PfM18AAP inh-1 = PfM18AAP inhibitors, malaria aminopeptidase, primary screen, biochemical, QFRET, recombinant enzyme | 1.2% of 290,000 active | H-Glu-NHMec fluorogenic cleavage | M18 aspartyl aminopeptidase (Plasmodium falciparum 3D7) | inhibition, % at 7.35 µM;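 active = inhibition above the campaign mean inhibition over all tested compounds plus 3 SD, cut at about 28% in these data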;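 also: 0% = plate median of test compound wells and 100% = 2 mM ZnCl2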
# ALR inh = inhibitors of human ALR sulfhydryl oxidase, primary screen, biochemical, H2O2 detection, HRP-luminol luminescence, single point. FAD-linked sulfhydryl oxidase ALR (Homo sapiens), P55789. AID 485317, 2010. purified ALR, DTT oxidation. inhibition, % (concentration not given with the values). 3.8% of 290,000 active;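 active = mean replicate inhibition above about 79%, with every replicate also reaching it, limit read from the data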
# Target sequence (P55789 whole entry, looked up): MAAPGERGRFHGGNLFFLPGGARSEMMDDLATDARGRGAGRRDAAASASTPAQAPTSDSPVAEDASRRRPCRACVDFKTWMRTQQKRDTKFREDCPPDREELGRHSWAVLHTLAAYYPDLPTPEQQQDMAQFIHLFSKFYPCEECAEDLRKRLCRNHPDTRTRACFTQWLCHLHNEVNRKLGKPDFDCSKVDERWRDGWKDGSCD
# PfM18AAP inh-2 = PfM18AAP inhibitors, malaria aminopeptidase, confirmation, biochemical, QFRET, recombinant enzyme, triplicate; shares compounds with PfM18AAP inh-1; inhibition, % at 7.35 µM; AID 2170, 2009; H-Glu-NHMec fluorogenic cleavage; 28% of 2,400 active;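 active = mean inhibition over replicate wells above the hit cutoff set for the earlier primary screen, cut at about 29% in these data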;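 also: 0% = median of test compound wells and 100% = 2 mM ZnCl2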
# CTSL1 counter = cathepsin L1 inhibitors, retest, confirmation, counter-screen for PFM18AAP inhibitor project, biochemical, QFRET, triplicate. shares compounds with PfM18AAP inh-1. purified cathepsin L1, Z-Leu-Arg-MCA fluorescence. inhibition, % at 5.96 µM. 2,400 tested, under 10 active;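 active = average inhibition across replicates above the hit cutoff set in the earlier primary screen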;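 also: 0% = median of test compound wells and 100% = Z-Phe-Ala-diazomethylketone 1 µM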
# Target sequence (P07711 whole entry, looked up): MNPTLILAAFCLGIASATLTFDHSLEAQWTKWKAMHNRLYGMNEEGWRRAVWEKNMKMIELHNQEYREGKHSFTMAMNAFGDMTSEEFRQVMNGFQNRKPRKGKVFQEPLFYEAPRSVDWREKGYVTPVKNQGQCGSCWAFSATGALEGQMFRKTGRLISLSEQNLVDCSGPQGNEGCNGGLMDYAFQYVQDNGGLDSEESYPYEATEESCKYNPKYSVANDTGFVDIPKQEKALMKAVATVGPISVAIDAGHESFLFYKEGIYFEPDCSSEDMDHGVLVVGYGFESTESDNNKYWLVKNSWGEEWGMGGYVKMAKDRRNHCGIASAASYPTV
# Starred values were filed as active, the others as inactive; . = no result given. Sampled rows, rich in hits. Any-hit rate of the full collection: about 5.3%.
SMILES,HIF activator,SUMO Mot1 rescue,PfM18AAP inh-1,ALR inh,PfM18AAP inh-2,CTSL1 counter
O=C(NCc1ccco1)C1CCCN1C(=O)Nc1cccc(Cl)c1 (stereo not given),0,10,5,-2,.,.
COCCn1c(N)c(C(=O)c2cccc(S(=O)(=O)N3CCCCCC3)c2)c(=O)[nH]c1=O,.,-10,.,-1,.,.
CCN(CCCNC(=O)C1CCN(S(=O)(=O)c2cnc[nH]2)CC1)c1cccc(C)c1,1,.,51*,99*,-34,-1
O=C(Nc1ncn[nH]1)C(F)(F)C(F)F,0,49,32*,-4,8,-8
COc1cc(/C=N/Nc2nc(C)cc(=O)[nH]2)cc(OC)c1O,-20,24,42*,.,17,0
COc1cc(C(=S)N2CCOCC2)cc(OC)c1OC(=O)c1cccc(C)c1,0,-7,5,-1,.,.
CCOC1(OCC)C(c2ccc(N)cc2)C(C#N)(C#N)C1(OCC)OCC (stereo not given),0,3,-7,0,.,.
O=S(=O)(Nc1ccc2c(c1)nc1n2CCN(Cc2ccccc2)C1)c1ccccc1,0,-6,60*,.,-28,4
CSc1ccccc1NC(=O)COC(=O)CCc1ccccc1,0,-12,-6,-92,.,.
CC(C)Oc1ccc(C(=O)Nc2nnc(SCC(=O)N3CCOCC3)s2)cc1,-3,166,-5,.,.,.
C/C(=N\N1C(=O)CSC1=S)c1ccc(Br)cc1,-1,-9,50*,-30,10,5
NC(=O)c1ccc(N2CCN(c3ccc(O)cc3)CC2)c([N+](=O)[O-])c1,0,3,50*,99*,6,2
CCc1nnc(NC(=O)CSc2nnc(COc3cccc(C)c3)o2)s1,0,.,47*,15,-40,-5
CCSc1nnc2nc(C)cc(C)n12,2,300,14,-8,.,.
CN(C)S(=O)(=O)c1cccc(NC(=S)N/N=C/c2ccc(O)c(O)c2O)c1,3,.,49*,.,40*,1
N#CC/C(N)=N/Nc1nc2ccccc2nc1Cc1ccccc1,0,16,36*,25,9,-4
O=C(NC1CC1)C1CC(=O)N(c2ccccc2)C1 (stereo not given),0,4,-3,.,.,.
O=C(Nc1ccc(Br)cc1Cl)Nn1cnnc1,0,27,75*,.,78*,0
CCN(CC)S(=O)(=O)c1cccc(C(=O)N/N=C/c2ccc(O)c(O)c2O)c1,.,-9,42*,98*,27,0
COc1ccc(C(=O)/C=C/C(=O)N(CC(=O)NC2CCCCC2)Cc2ccccc2)c(O)c1,-8,.,1,.,.,.
CCNc1cc(S(=O)(=O)C(F)(F)F)ccc1N,0,4,9,.,.,.
Cc1cc(NC(=O)CSc2nnc(-c3ccccc3)o2)no1,1,11,13,-1,.,.
CC(CC(=O)NC1CCCC1)c1ccccc1 (stereo not given),1,81,2,.,.,.
COc1ccc(Cl)cc1C(=O)Nn1cnnc1,-1,77,37*,.,28,-4
COC(=O)c1ccc(NC(=O)CN2CCN(c3ccccc3)CC2)cc1,0,-8,-3,92*,.,.
SMILES,HIF activator,SUMO Mot1 rescue,PfM18AAP inh-1,ALR inh,PfM18AAP inh-2,CTSL1 counter
Cc1cc(C(F)(F)F)cc(NNC(=O)NC(=O)c2c(F)cccc2Cl)n1,-1,-14,42*,.,-3,6
COc1cc(-c2nc3ccccn3c2NCC2CCCO2)ccc1O (stereo not given),1,0,32*,99*,34*,1
COC(=O)c1ccc(COC(=O)CSCC(=O)Nc2ccc(C)cc2C)cc1,.,54,.,.,.,.
CC(NC(=O)c1ccco1)C(=O)N1CCN(S(=O)(=O)c2ccccc2C#N)CC1 (stereo not given),.,-4,.,-3,.,.
CCOC(=O)Cc1csc(NC(=O)NC2(C(F)(F)F)Oc3cc(Cl)c(Cl)cc3O2)n1,1,-22,94*,98*,73*,-3
Cc1cccc(NC(=S)NC2CCCC2)n1,0,-22,44*,-7,-3,7
COc1ccc(OC)c(/C=N/Nc2nncn2/N=C/c2cc(OC)ccc2OC)c1,-1,-8,51*,-3,-44,1
Nc1nc(=S)c2[nH]cnc2[nH]1,.,-4,.,10,.,.
Cc1cc(C)c2c(NC(=O)CCl)nn(C)c2n1,-2,-3,-5,10,.,.
COc1cccc(C(=S)N2CCCC2)c1OC,0,1,39*,-16,-19,-2
O=C(c1ccc(C(F)(F)F)cc1)C1CCCN(C(=O)Cn2cncn2)C1 (stereo not given),0,-9,0,-15,.,.
COc1cc(/C=N/NC(=O)Cc2csc(N3CCOCC3)n2)cc(OC)c1O,1,-2,32*,99*,-37,0
O=C(NCCCCCCNC(=O)c1ccncc1)c1ccncc1,-2,-19,-2,0,.,.
CCC(C(=O)Nc1ncn[nH]1)(C(F)(F)F)C(F)(F)F,0,-9,53*,-6,69*,-6
O=C(CCC(=O)N1CCOc2ccccc21)Nc1ccccc1Cl,0,19,-7,-23,.,.
O=c1c(-c2ccc([N+](=O)[O-])cc2)coc2c(O)c(O)ccc12,1,-9,45*,9,25,-2
Cc1ccc(C2=Nc3ccccc3SC(c3cccc([N+](=O)[O-])c3)C2)cc1 (stereo not given),6,7,33*,19,-51,3
Cc1cccnc1NC(=S)NCCc1ccccc1,3,5,42*,.,1,1
Cc1cc(F)ccc1S(=O)(=O)Nc1ccccc1C(=O)Nc1ncn[nH]1,0,-5,49*,4,48*,0
O=C(N/N=C/c1ccncc1)c1ccccc1,0,.,3,-2,.,.
O=C1CSC(c2ccccn2)N1c1ccccc1F (stereo not given),-1,79,3,.,.,.
C=CCN(CC=C)C(=O)COC(=O)c1ccc(Sc2ncn[nH]2)c([N+](=O)[O-])c1,1,-5,84*,.,80*,-1
O=C(Nc1ccc(S(=O)(=O)N2CCCCC2)cc1)C1CC(=O)N(c2ccc(Cl)cc2)C1 (stereo not given),1,94,5,-2,.,.
Clc1ccc(-c2nc3ncccn3c2Nc2ccc3c(c2)OCCO3)cc1,1,-17,-11,-10,.,.
O=C(NNC(=O)C1CC=CCC1)c1ccccc1O (stereo not given),1,3,10,-2,.,.
Cc1cc(C)cc(NC(=O)Nn2cnnc2)c1,-1,-3,54*,-11,37*,-3
COC(=O)Cc1ccc(O)c(N)c1,0,-9,54*,95*,61*,0
